TGFb SMAD3 inh = inhibitors of TGF-b signaling | Potency, µM (highest dose often 46.1 µM), inactives show at the highest dose activity, negative = inhibition, usual class: inhibitors | HepG2 CAGA-GFP TGF-b/SMAD3 reporter, GFP fluorescence, 18 h; TGF-beta stimulated, 500 pg/mL final | AID 588855 | 410,000 compounds, 1.2% hits; also: potency is read from the fitted curve at half-maximal effect; % is scaled to controls: 0 for no effect and ±100 for the full control effect; nearly all actives have a fitted effect of over 65% in size
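HEPG2 CAGA-GFP reporter cells (1000/well, DMEM with 1% FBS) received compounds, then recombinant TGF-beta at 500 pg/mL final for 18 hours at 37 degrees C. Per-cell GFP summed per well was normalised to unstimulated and stimulated DMSO controls before curve fitting.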
D3 ag = D3 dopamine receptor (human) agonism. D3R DiscoveRx beta-arrestin cells, luminescence, 90 min. 410,000 compounds, 0.58% hits. P35462. max activation, %; in the data active = max activation above about 30%; also: 0% is about no effect
Target sequence (P35462 whole entry, looked up): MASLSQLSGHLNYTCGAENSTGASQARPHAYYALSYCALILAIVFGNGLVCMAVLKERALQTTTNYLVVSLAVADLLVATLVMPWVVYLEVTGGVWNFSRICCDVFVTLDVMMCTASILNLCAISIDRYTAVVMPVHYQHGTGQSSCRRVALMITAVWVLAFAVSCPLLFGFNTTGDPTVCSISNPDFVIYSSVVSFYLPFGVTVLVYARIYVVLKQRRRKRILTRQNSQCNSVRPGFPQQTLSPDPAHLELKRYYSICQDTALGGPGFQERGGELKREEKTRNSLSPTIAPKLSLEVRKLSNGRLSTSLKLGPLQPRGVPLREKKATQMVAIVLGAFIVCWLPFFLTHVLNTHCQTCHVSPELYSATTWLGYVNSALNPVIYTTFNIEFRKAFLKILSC
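Agonist mode: compounds and dopamine controls were applied to plated cells for 90 min at 37 degrees C after an overnight attachment at 1500 cells/well. Luminescent read-out followed 30 - 60 minutes at room temperature with DiscoveRx detection reagent.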
D3 antag = antagonists of human D3 dopamine receptor. max response, negative = inhibition, %. P35462. AID 652054. D3R cells, DiscoveRx beta-arrestin luminescence, antagonist mode; hits give low values. 360,000 compounds, 2.5% hits; in the data active = max response below about -50%; inconclusive = no clear call, values can overlap the other calls; also: % is scaled to controls: 0 for no effect and ±100 for the full control effect
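Cells expressing the human receptor were seeded at 1500 cells/well, incubated overnight at 37 degrees C in 5% CO2, then exposed to library compounds with dopamine controls for 90 minutes at 37 degrees C before luminescent detection.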
ATXN2 expr inh = reduces ATXN2 reporter expression in HEK-293 cells | AID 1745845 | HEK-293 ATXN2-luciferase reporter, luminescence, 24 h | 360,000 compounds, 0.72% hits | Potency, µM (top dose mostly 57 µM), without a hit: at the highest dose activity change, negative = inhibition, usual class: inhibitors; also: potency is read from the fitted curve at half-maximal effect; % is scaled to controls: 0 for no effect and ±100 for the full control effect; nearly all actives have a fitted effect of over 55% in size
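qHTS (up to 57 uM final) was run with 24 h compound exposure of reporter cells at 37 °C. Each well was multiplexed: SteadyGlo luminescence measured ATXN2-luciferase expression after a fluorogenic Gly-Phe-AFC viability readout (25 uM final).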
HepG2 tox = HepG2 cytotoxicity, counter-screen for TGF-b inhibitors | 410,000 compounds, 0.76% hits | Potency, µM (titrated, usually from 46.1 µM), without a hit: at the top dose activity change, negative = cytotoxicity, hits mostly cytotoxic | AID 588856 | HepG2 CAGA-GFP viability, ATP luminescence, 18 h; also: potency is read from the fitted curve at half-maximal effect
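HepG2 CAGA-GFP cells (1000/well, DMEM with 1% FBS) received compound, then TGF-beta at 500 pg/mL final, and were incubated 18 hours at 37 degrees C. Viability was read by CellTiter-Glo luminescence. Media-only wells were set as complete cell-killing and DMSO as no toxicity.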
ATXN viability = reduces viability in counter-screen for ATXN expression inhibitors. S2 cells (HEK-293 line with an ATXN2-luciferase reporter) viability, CellTiter-Fluor protease fluorescence, 24 h. Potency, µM (series often up to 56.7 µM), most hits filed as cytotoxic. 400,000 compounds, 0.49% hits. AID 651635; also: potency is read from the fitted curve at half-maximal effect; nearly all actives have a fitted effect of over 40% in size
* = called active by the depositor; i = inactive; ? = inconclusive; . = not tested or not shown. Shown are actives, neighbours in structure and some others; about 4.8% of the full set was active somewhere. Unless noted, calls follow the shape of the dose curve; as a rule, active = well fitted curve in the direction sought with a large enough effect; inconclusive = small, poorly fitted or top-dose-only effect, or another doubt; inactive = no such curve, though single readings can be large; an effect the other way counts as inactive or inconclusive.

SMILES	TGFb SMAD3 inh	D3 ag	D3 antag	ATXN2 expr inh	HepG2 tox	ATXN viability
CCC1(c2ccccc2)ON(c2c(Br)cccc2Br)C1=O (stereo unspecified)	?	3	0	22µM*	-102%	?
O=C(NCc1ccccc1Br)c1cccc2c1C(=O)c1ccc(N3CCC(Cc4ccccc4)CC3)cc1S2(=O)=O	9%	4	-10	10%	-15%	i
Cn1c(O)c(N=NC(=O)c2cc(-c3cccs3)nc3ccccc23)c2ccccc21	?	15	38	-24%	-11%	?
COc1ccccc1-c1sc2ccccc2c1-c1ccc(OCCN2CCCCC2)cc1	?	-66	?	-7%	11µM*	.
CCN1C(=O)[C@@H]2[C@H](C1=O)[C@@H]1C(=O)Nc3ccccc3C(=O)N1[C@@H]2c1ccc(OC)cc1	1%	35*	-7	8%	3%	i
CC1CCc2nn(CC(=O)Nc3ccccc3Cl)cc2C1 (stereo unspecified)	-3%	-13	.	9%	-21%	i
CCCCCCCCCNC(=O)[C@H](NC(=O)COc1ccccc1)[C@@H]1NC(C(=O)OC)C(C)(C)S1 (stereo partly specified)	11µM*	4	21	9%	-6%	?
COc1ccccc1NC(=O)c1ccc2c(c1)N(CC(=O)NC(C)(C)C)C(=O)C(C)(C)O2	-1%	-6	-15	-1%	3%	i
COCCOC(=O)C1=C(C)NC(=O)NC1c1cn(-c2ccccc2)nc1-c1ccccc1 (stereo unspecified)	13%	3	.	8%	-1%	i
COc1ccc2[nH]c3c(c2c1)CCN1C(=O)C(CC(=O)NCC24CC5CC(CC(C5)C2)C4)C[C@H](C(=O)N(C(C)C)C(C)C)[C@@]31C (stereo partly specified)	11µM*	37*	-4	-35%	-51%	i
NCC(=O)c1c[nH]c2ccccc12	-1%	.	.	.	0%	.
Cc1ccc(-c2cc3c(nn2)-c2ccccc2C3=O)cc1	?	-8	-26	3.5µM*	-39%	i
COc1cccc(C(C)(O)c2nc(-c3ccc(F)cc3OC)cs2)c1 (stereo unspecified)	2%	-3	0	-2%	-15%	i
Oc1ccc(NCc2ccc(OCc3ccccc3Cl)cc2)cc1	5µM*	-21	.	?	7.1µM*	.
Cc1ccc(OCCCCNC(C)(C)C)c([N+](=O)[O-])c1	-3%	-16	?	-12%	-22%	i
CN(C)CCCN(C(=O)c1cccs1)c1nc(-c2ccccc2)cs1	19%	-37	-53*	-9%	-31%	i
CC(=O)N(CCC(Cc1ccccc1)c1ccc2c(c1)OCO2)Cc1ccc(Cl)cc1 (stereo unspecified)	?	0	?	?	10µM*	?
CCN1CCCC1CNC(=O)c1cc(OC)c(OC)c(OC)c1 (stereo unspecified)	10%	-1	-61*	1%	-3%	i
COc1ccc(-c2nc(C)c(CCNC(=O)c3ccccc3Br)s2)cc1OC	-16%	1	.	.	-19%	.
COc1ccc(CN2CCC(C(=O)N(C)CCc3ccc(OC)c(OC)c3)CC2)c(OC)c1	1%	0	-5	-19%	-22%	i
COc1ccccc1NC(=O)CN1CCN(CC(=O)Nc2ccc(C)c(F)c2)CC1	-13%	-3	18	-22%	-6%	i
CC(=O)N(C)c1ccc(OCC(O)Cn2c(C)nc3ccccc32)cc1 (stereo unspecified)	-4%	7	17	.	-2%	i
O=C(O)c1ccc(C2CCCCC2)cn1	0%	-9	-95*	1%	-36%	i
CC1CCCN(C(=O)c2cccc(S(=O)(=O)NCc3ccccc3)c2)C1 (stereo unspecified)	-2%	1	-54*	.	-6%	i
CC1Cc2ccccc2N1C(=O)Cn1nnc(-c2ccccc2NC(=O)C2CCC2)n1 (stereo unspecified)	-20%	9	-98*	-8%	-7%	i
COc1ccc(CNC(=O)Cc2c(C)c3ccc(O)cc3oc2=O)cc1	2%	6	.	3%	1%	?
COc1ccc(OC)c(-c2nnc3n2N=C(c2ccc(OC)c(OCC4CC4)c2)CS3)c1	7.9µM*	.	.	?	-26%	?

Bioassay records as filed in PubChem.
